Screening results (PubChem BioAssay)
PostGolgi ctrl – inhibits growth of the yeast control strain; inhibition, % at 10 µM; efflux-deficient yeast background strain, growth absorbance A615, 16 h; actives 5% (n = 98,000)
TNAP act mid DEA – activators of human TNAP at intermediate phosphate acceptor | P05186 | purified TNAP, CDP-star luminescence, 100 mM DEA, 30 min; hits give high values; scale: 0 levamisole-inhibited, 1 vehicle-only enzyme | activation factor at 20 µM | 64,000 tested, under 10 active | AID 813;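 active means activation factor of at least 2 at 20 µM, relative to controls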
hDAT+cocaine – human DAT dopamine uptake with cocaine, either direction; actives 1.3% (n = 110,000); LLC-PK1 hDAT cells, [14C]-dopamine uptake with cocaine IC80; actives deviate in either direction; B-score at 10 µM;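 active means Z score or B-score, a plate-position-corrected score, falls beyond the plate's 99.7% confidence bounds, in either direction; inactive means both scores lie inside the 99.7% bounds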
Cav32 inh – blocks human Cav3.2 T-type calcium channel | Cav3.2-expressing cells, Fluo-4 calcium fluorescence FDSS; hits give low values | B-score at 10 µM | actives 4% (n = 100,000) | AID 449739;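 active means single-dose well whose peak fluorescence ratio is a statistical outlier from its plate by either plate-standardised score or position-corrected B-score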
Smad3 FoxH1 inh – inhibitors of human Smad3 transcription factor binding. P84022. TR-FRET Smad3/Dy647-FoxH1 peptide binding, europium anti-His. inhibition, % at 25 µM. actives 0.29% (n = 88,000);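 active means compounds that reduce the energy-transfer binding signal between the protein and its labelled peptide by more than half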
PostGolgi yeast – growth inhibition of a yeast mutant, post-Golgi transport screen; post-Golgi transport phenotypic cell assay; inhibition, % at 10 µM; actives 0.9% (n = 98,000); AID 739;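 further: yeast cells grown in 1536-well plates; yeast grown about 18 h at 30C before absorbance read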
Hits are given with their value. In the library only some 8.7% were active in any assay of this set; here they are far more common. Unless noted, no stated cut-off is given here; in the data, active means inhibition above about 30%; inactive means the rest.

Screening CC(Sc1ccsc1[N+](=O)[O-])C(=O)NCCc1ccc(Cl)cc1 (stereo not given) returned PostGolgi ctrl 34.2, hDAT+cocaine inactive, Cav32 inh inactive, Smad3 FoxH1 inh inactive and PostGolgi yeast 70.2.
`CC(C)CN(CC(C)C)c1nc(N)c(C#N)c(CC#N)c1C#N` gave PostGolgi ctrl inactive, TNAP act mid DEA inactive, hDAT+cocaine inactive, Cav32 inh inactive and PostGolgi yeast inactive.
For Cc1ccc(-c2nnc(SCC(=O)OC(C)C)n2N)cc1 the results were PostGolgi ctrl inactive, hDAT+cocaine inactive, Cav32 inh inactive, Smad3 FoxH1 inh inactive and PostGolgi yeast inactive.
O=S(=O)(c1ccccc1)n1nc(-c2ccccc2)nc1NCc1ccco1 was read as PostGolgi ctrl 36.2, TNAP act mid DEA inactive, hDAT+cocaine inactive, Cav32 inh -4.52, Smad3 FoxH1 inh inactive and PostGolgi yeast inactive.
O=C(Nc1ccccc1)c1c(F)cccc1F was read as PostGolgi ctrl inactive, hDAT+cocaine inactive, Cav32 inh inactive, Smad3 FoxH1 inh inactive and PostGolgi yeast inactive.
`CCn1nc(CC(=O)Nc2ccc(-n3cnnn3)c(C)c2)c2ccccc2c1=O` gave PostGolgi ctrl inactive, TNAP act mid DEA inactive, hDAT+cocaine inactive, Cav32 inh inactive, Smad3 FoxH1 inh inactive and PostGolgi yeast inactive.
`C=CCn1c(NC(=O)CC)c(C(=O)OCC)sc1=S` gave PostGolgi ctrl inactive, Smad3 FoxH1 inh inactive and PostGolgi yeast inactive.
For O=C(CC1(O)C(=O)Nc2ccccc21)c1ccc(-n2cccc2)cc1 (stereo not given) the results were PostGolgi ctrl 30.8, TNAP act mid DEA inactive, Cav32 inh inactive, Smad3 FoxH1 inh inactive and PostGolgi yeast inactive.
Cc1cc(Nc2ncc(Cl)cc2Cl)n[nH]1 was read as PostGolgi ctrl inactive, TNAP act mid DEA inactive, hDAT+cocaine inactive, Cav32 inh inactive, Smad3 FoxH1 inh inactive and PostGolgi yeast inactive.
Screening CN1c2ccccc2C(O)=C(C(=S)Nc2ccccc2)S1(=O)=O returned PostGolgi ctrl inactive, hDAT+cocaine inactive, Cav32 inh inactive and PostGolgi yeast inactive.
For O=C(Nc1ccccc1)N1CCCC(c2nc(-c3ccc(F)cc3)no2)C1 (stereo not given) the results were PostGolgi ctrl inactive, hDAT+cocaine inactive, Cav32 inh -5.4, Smad3 FoxH1 inh inactive and PostGolgi yeast inactive.
Screening CCc1cccc(NS(=O)(=O)c2ccc3c(c2)oc(=O)n3C)c1 returned PostGolgi ctrl 31, TNAP act mid DEA inactive, Smad3 FoxH1 inh inactive and PostGolgi yeast inactive.
Cc1ccc2c(c1)N(Cc1ccccn1)C(=O)C(C)O2 (stereo not given) was read as PostGolgi ctrl inactive, TNAP act mid DEA inactive, hDAT+cocaine inactive, Cav32 inh inactive and PostGolgi yeast inactive.
Screening CCOC(=O)c1c(CSC(=N)N)n(-c2ccc(C)cc2)c2cc(Br)c(OC(C)=O)cc12 returned PostGolgi ctrl inactive, hDAT+cocaine inactive, Cav32 inh -5.6 and PostGolgi yeast inactive.
O=C(N/N=C/c1ccco1)/C(=C/c1cccc([N+](=O)[O-])c1)NC(=O)c1ccccc1 was read as PostGolgi ctrl inactive, hDAT+cocaine inactive, Cav32 inh inactive and PostGolgi yeast inactive.
`CCOc1nc(SCCOc2ccccc2)nc(N(C)C)n1` gave PostGolgi ctrl inactive, TNAP act mid DEA inactive, hDAT+cocaine inactive, Cav32 inh inactive, Smad3 FoxH1 inh inactive and PostGolgi yeast 40.7.
For O=[N+]([O-])c1ccc(N=Nc2ccc(O)cc2O)cc1 the results were PostGolgi ctrl inactive, hDAT+cocaine inactive, Cav32 inh -8.8, Smad3 FoxH1 inh inactive and PostGolgi yeast inactive.
CN(C)c1nc(SCCOC(=O)Nc2ccccc2)nc(N(C)C)n1 was read as PostGolgi ctrl inactive, TNAP act mid DEA inactive, hDAT+cocaine inactive, Cav32 inh -4.74, Smad3 FoxH1 inh inactive and PostGolgi yeast inactive.
For O=C(O)C1CC=CCC1C(=O)Nc1cccc(C(=O)N2CCCCC2)c1 (stereo not given) the results were PostGolgi ctrl inactive, TNAP act mid DEA inactive, hDAT+cocaine inactive, Cav32 inh inactive, Smad3 FoxH1 inh inactive and PostGolgi yeast inactive.
`COc1ccc(CCNC(=O)C2=COCCO2)cc1` gave PostGolgi ctrl inactive, TNAP act mid DEA inactive, hDAT+cocaine inactive, Cav32 inh inactive, Smad3 FoxH1 inh inactive and PostGolgi yeast inactive.
Screening Cc1c(O)cccc1C(=O)N[C@@H](CSc1ccccc1)[C@H](O)CN1C[C@H]2CCCC[C@H]2C[C@H]1C(=O)NC(C)(C)C returned hDAT+cocaine inactive.
For CCOC(=O)NC1(NCC(C)C)Oc2ccccc2O1 the results were PostGolgi ctrl inactive, hDAT+cocaine inactive, Cav32 inh inactive and PostGolgi yeast inactive.
Screening CCOC(=O)Cc1csc(NC(=O)c2ccc(S(=O)(=O)N3CCCC3)cc2)n1 returned PostGolgi ctrl inactive, TNAP act mid DEA inactive, hDAT+cocaine inactive, Cav32 inh inactive, Smad3 FoxH1 inh inactive and PostGolgi yeast inactive.
COc1cc(C)ccc1OCCOCCOc1ccccc1Br was read as PostGolgi ctrl 42 and PostGolgi yeast inactive.
For CSc1ccc(CNc2ccc(C)cc2)cc1 the results were PostGolgi ctrl inactive, hDAT+cocaine inactive, Cav32 inh inactive and PostGolgi yeast inactive.
For O=C(COc1ccc(S(=O)(=O)N2CCOCC2)cc1)Nc1ccc2c(c1)OCCO2 the results were PostGolgi ctrl inactive, TNAP act mid DEA inactive, hDAT+cocaine inactive, Cav32 inh inactive, Smad3 FoxH1 inh inactive and PostGolgi yeast inactive.
O=C1c2cnc3nc(SCc4ccccc4)nn3c2CC2c3ccccc3CCN12 (stereo not given) was read as PostGolgi ctrl 96, hDAT+cocaine inactive, Cav32 inh inactive and PostGolgi yeast 68.
`Cc1ccc(N/C=C(/C#N)c2ccsc2)cc1C` gave PostGolgi ctrl 39, hDAT+cocaine inactive, Cav32 inh inactive, Smad3 FoxH1 inh inactive and PostGolgi yeast inactive.
For Cc1ccccc1NS(=O)(=O)c1cc(C(=O)Nc2ccccc2-c2ccccc2)ccc1Cl the results were PostGolgi ctrl inactive, hDAT+cocaine inactive, Cav32 inh -3.4 and PostGolgi yeast inactive.
For COc1cc(OC)cc(C(=O)NCCn2ccc3ccccc32)c1 the results were PostGolgi ctrl inactive, TNAP act mid DEA inactive, hDAT+cocaine inactive, Cav32 inh inactive, Smad3 FoxH1 inh inactive and PostGolgi yeast inactive.
Screening CCOC(=O)c1c(CN2CCN(C)CC2)n(C)c2cc(Br)c(OC)cc12 returned PostGolgi ctrl inactive, TNAP act mid DEA inactive, hDAT+cocaine inactive, Cav32 inh inactive, Smad3 FoxH1 inh inactive and PostGolgi yeast inactive.
`Oc1ccccc1-c1cc(-c2ccco2)[nH]n1` gave PostGolgi ctrl 30, hDAT+cocaine inactive, Cav32 inh inactive, Smad3 FoxH1 inh inactive and PostGolgi yeast inactive.
Screening CCn1c(CNc2ccc(Cl)cc2)nnc1SCC(=O)OC1CCCCC1 returned hDAT+cocaine inactive, Cav32 inh -8.4 and Smad3 FoxH1 inh inactive.
